In PubChem BioAssay AID1159580 (chemical genetic matrix, 2015):
Hit rate of the full screen: of about 5,500 compounds, about 2,000 (36%) were called active. Another 18% or so got no clear call; they are omitted. Rule as the data show it: active = normalized growth mostly below about 0.91 (no sharp cut-off); inconclusive = no clear call, values can overlap the other calls; inactive = mostly above about 0.92. The list shows a part of the results.

Test: chemical genetic growth profiling, strain panel (AID 1159580);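 also: tested at 20 µM; growth read once vehicle control cultures reached saturation at 30 °C; 1 = growth at the plate median or of vehicle wells; lower values mean less growth of the strain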
Conditions: S. cerevisiae deletion strains, growth OD

Measured: normalized growth

COC(=O)[C@@H]1OC(=O)C2OC23[C@@]1(C)CCC1[C@]2(C)C(C[C@H](O)[C@]13C)C(C)(C)[C@H](OC(C)=O)C[C@@H]2OC(C)=O (some centres not stated)
inactive: locus YAL021C, strain ccr4, hits give low values 1.01 | locus YAL026C, strain drs2, hits give low values 1.01 | locus YAL030W, strain snc1, hits give low values 1.01 | locus YBL061C, strain skt5, hits give low values 1.01 | locus YBR009C, strain hhf1, hits give low values 1.03 | locus YBR021W, strain FUR4, hits give low values 1.01 | locus YBR023C, strain chs3, hits give low values 1.02 | locus YBR171W, strain sec66, hits give low values 1.02 | locus YBR229C, strain ROT2, hits give low values 1.01 | locus YBR231C, strain swc5, hits give low values 1.01 | locus YBR279W, strain paf1, hits give low values 1.02 | locus YCL011C, strain gbp2, hits give low values 1 | locus YCL016C, strain dcc1, hits give low values 1.02 | locus YCL029C, strain bik1, hits give low values 0.999 | locus YCL061C, strain MRC1, hits give low values 1.02 | locus YCL069W, strain vba3, hits give low values 1.01 | locus YCR088W, strain abp1, hits give low values 1.02 | locus YDL005C, strain med2, hits give low values 1.02 | locus YDL035C, strain GPR1, hits give low values 1.04 | locus YDL040C, strain nat1, hits give low values 1.01 | locus YDL074C, strain BRE1, hits give low values 1.04 | locus YDL101C, strain DUN1, hits give low values 1 | locus YDL134C, strain PPH21, hits give low values 1 | locus YDL185W, strain tfp1, hits give low values 1 | locus YDL192W, strain arf1, hits give low values 1.01 | locus YDR001C, strain nth1, hits give low values 1.01 | locus YDR069C, strain doa4, hits give low values 1.03 | locus YDR101C, strain arx1, hits give low values 1 | locus YDR137W, strain rgp1, hits give low values 1.05 | locus YDR159W, strain sac3, hits give low values 1.01 | locus YDR162C, strain NBP2, hits give low values 1.02 | locus YDR195W, strain ref2 0.98 | locus YDR297W, strain sur2, hits give low values 1.01 | locus YDR318W, strain mcm21, hits give low values 1.01 | locus YDR334W, strain swr1, hits give low values 1.02 | locus YDR335W, strain msn5, hits give low values 1.05 | locus YDR388W, hits give low values 0.989 | locus YDR392W, strain spt3, hits give low values 1.03 | locus YDR502C, strain sam2, hits give low values 0.993 | locus YEL003W, strain gim4, hits give low values 1.02 | locus YEL037C, strain rad23, hits give low values 1.01 | locus YEL061C, strain CIN8 (second series), hits give low values 1.02 | locus YEL061C, strain CIN8, hits give low values 1.01 | locus YER015W, strain faa2, hits give low values 1.02 | locus YER016W, strain bim1, hits give low values 1.01 | locus YER110C, hits give low values 0.995 | locus YER111C, strain swi4, hits give low values 1.01 | locus YER155C, strain BEM2 (second series), hits give low values 1.02 | locus YER155C, strain BEM2, hits give low values 1 | locus YER167W, strain BCK2, hits give low values 1.02 | locus YFR010W, strain ubp6, hits give low values 1.01 | locus YGL078C, strain dbp3, hits give low values 0.994 | locus YGL086W, strain mad1, hits give low values 1 | locus YGL167C, strain pmr1, hits give low values 1.02 | locus YGL173C, strain kem1, hits give low values 1.01 | locus YGL227W, strain vid30, hits give low values 1.03 | locus YGL240W, strain doc1, hits give low values 1.04 | locus YGL248W, strain PDE1, hits give low values 1.01 | locus YGL253W, strain hxk2, hits give low values 1.02 | locus YGR135W, strain pre9, hits give low values 0.981 | locus YGR252W, strain gcn5, hits give low values 0.989 | locus YHR013C, strain ard1, hits give low values 1.02 | locus YHR027C, strain rpn1, hits give low values 1.02 | locus YHR030C, strain SLT2, hits give low values 0.999 | locus YHR079C, strain IRE1 (second series), hits give low values 1.01 | locus YHR079C, strain IRE1, hits give low values 0.977 | locus YHR094C, strain hxt1, hits give low values 0.995 | locus YHR129C, strain ARP1, hits give low values 1.01 | locus YHR142W, strain chs7, hits give low values 1.02 | locus YHR200W, strain rpn10, hits give low values 0.987 | locus YIL066C, strain RNR3, hits give low values 1.03 | locus YIL073C, strain SPO22, hits give low values 1.05 | locus YIL125W, strain kgd1, hits give low values 0.998 | locus YIR030C, strain dcg1, hits give low values 1.01 | locus YJL092W, strain hpr5, hits give low values 1.02 | locus YJL095W, strain BCK1 (second series), hits give low values 1.02 | locus YJL095W, strain BCK1, hits give low values 1 | locus YJL115W, strain asf1, hits give low values 1.02 | locus YJL129C, strain trk1, hits give low values 1 | locus YJL134W, strain LCB3, hits give low values 1.01 | locus YJL154C, strain vps35, hits give low values 1.01 | locus YJL164C, strain tpk1, hits give low values 1.02 | locus YJL166W, strain qcr8, hits give low values 1.01 | locus YJL168C, strain set2, hits give low values 0.991 | locus YJL187C, strain SWE1 (second series), hits give low values 1 | locus YJL187C, strain SWE1, hits give low values 1 | locus YJR043C, strain POL32, hits give low values 1.01 | locus YJR066W, strain TOR1, hits give low values 0.906 | locus YKL009W, strain mrt4, hits give low values 1 | locus YKL068W, hits give low values 1.01 | locus YKL085W, strain MDH1 (second series), hits give low values 1 | locus YKL085W, strain MDH1, hits give low values 1 | locus YKL160W, strain elf1, hits give low values 1.02 | locus YKL190W, strain CNB1, hits give low values 1.01 | locus YKR001C, strain vps1, hits give low values 0.98 | locus YKR026C, strain gcn3, hits give low values 1.01 | locus YKR091W, strain srl3, hits give low values 1.01 | locus YLL001W, strain dnm1, hits give low values 1.02 | locus YLL026W, hits give low values 1.01 | locus YLL041C, strain sdh2, hits give low values 1 | locus YLR027C, strain aat2, hits give low values 1.02 | locus YLR039C, strain RIC1, hits give low values 1.03 | locus YLR058C, strain SHM2, hits give low values 1.02 | locus YLR102C, strain apc9, hits give low values 0.997 | locus YLR113W, strain HOG1, hits give low values 1.04 | locus YLR221C, strain rsa3, hits give low values 1.01 | locus YLR258W, strain gsy2, hits give low values 1.01 | locus YLR262C, strain YPT6 (second series), hits give low values 1 | locus YLR268W, strain sec22, hits give low values 1.02 | locus YLR320W, strain mms22, hits give low values 1.02 | locus YLR330W, strain CHS5, hits give low values 1.01 | locus YLR342W, strain FKS1, hits give low values 1.01 | locus YLR357W, strain rsc2, hits give low values 1.02 | locus YLR370C, strain arc18, hits give low values 1.02 | locus YLR371W, strain rom2, hits give low values 1 | locus YLR384C, strain iki3, hits give low values 1 | locus YLR418C, strain cdc73, hits give low values 1.01 | locus YML016C, strain PPZ1, hits give low values 1 | locus YML032C, strain rad52, hits give low values 0.994 | locus YML120C, strain ndi1, hits give low values 1.01 | locus YML124C, strain tub3, hits give low values 1 | locus YMR058W, strain fet3, hits give low values 1.02 | locus YMR078C, strain ctf18, hits give low values 1 | locus YMR125W, strain sto1, hits give low values 1.01 | locus YMR129W, hits give low values 1 | locus YMR205C, strain PFK2, hits give low values 1.02 | locus YMR223W, strain ubp8, hits give low values 0.99 | locus YMR231W, strain pep5, hits give low values 1 | locus YMR263W, strain SAP30, hits give low values 1.01 | locus YMR307W, strain GAS1, hits give low values 1 | locus YNL067W, strain RPL9B, hits give low values 1 | locus YNL071W, strain lat1, hits give low values 1.01 | locus YNL183C, strain NPR1, hits give low values 0.938 | locus YNL209W, strain ssb2, hits give low values 1.01 | locus YNL233W, strain BNI4, hits give low values 1 | locus YNL248C, strain rpa49, hits give low values 1.01 | locus YNL250W, strain rad50, hits give low values 0.989 | locus YNL271C, strain bni1, hits give low values 1.01 | locus YNL298W, strain CLA4, hits give low values 1 | locus YNL307C, strain MCK1, hits give low values 0.998 | locus YNL322C, strain KRE1 (second series), hits give low values 1.02 | locus YNR049C, strain mso1, hits give low values 1.02 | locus YNR052C, strain pop2, hits give low values 0.993 | locus YOL006C, strain TOP1, hits give low values 1.08 | locus YOL012C, strain htz1 1.19 | locus YOL147C, strain pex11, hits give low values 1 | locus YOR001W, strain rrp6, hits give low values 1 | locus YOR061W, strain CKA2, hits give low values 1.03 | locus YOR069W, strain VPS5, hits give low values 1.01 | locus YOR070C, strain gyp1, hits give low values 1.02 | locus YOR080W, strain dia2, hits give low values 1 | locus YOR083W, strain WHI5, hits give low values 1.02 | locus YOR106W, strain vam3, hits give low values 1.03 | locus YOR136W, strain idh2, hits give low values 0.994 | locus YOR144C, strain elg1, hits give low values 0.996 | locus YOR184W, strain ser1, hits give low values 1.03 | locus YOR231W, strain MKK1, hits give low values 0.989 | locus YOR265W, strain rbl2, hits give low values 0.995 | locus YOR270C, strain vph1, hits give low values 0.986 | locus YOR290C, strain snf2, hits give low values 1.04 | locus YOR316C, strain cot1, hits give low values 0.996 | locus YPL051W, strain arl3, hits give low values 1.02 | locus YPL078C, strain atp4, hits give low values 1.03 | locus YPL106C, strain sse1, hits give low values 1.04 | locus YPL240C, strain hsp82, hits give low values 1.01 | locus YPL241C, strain CIN2, hits give low values 1.01 | locus YPL256C, strain CLN2, hits give low values 0.979 | locus YPR119W, strain clb2, hits give low values 1 | locus YPR141C, strain kar3, hits give low values 1.01 | locus YPR163C, strain tif3, hits give low values 0.996 | locus YPR167C, strain met16, hits give low values 1 | strain wtn01, hits give low values 1
